Screening data: PubChem BioAssay, National Center for Advancing Translational Sciences (NCATS)
TDP1 cell noCPT: qHTS for Inhibitors of human tyrosyl-DNA phosphodiesterase 1 (TDP1): qHTS in cells in absence of CPT; DT40 Tdp1-/- hTDP1 cells, no CPT, ATP luminescence, 48 h; Potency, µM (top dose mostly 46.2 µM), for inactives: at the highest dose activity change, negative = growth inhibition, most hits filed as inhibitors; 420,000 compounds, 15% hits; further: potency means the concentration at half of the fitted maximal effect; on the % scale 0 is the no-effect control and ±100 the full control effect; nearly all actives have a fitted effect of over 55% in size
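A cellular qHTS used chicken DT40 cells lacking endogenous Tdp1 but carrying stably transfected human TDP1. Compounds were applied without camptothecin, and cell growth kinetics were judged by ATP-dependent luminescence after ≥48 hr.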
IL-1B inflam inh: inhibitors of inflammasome signaling (IL-1 beta secretion); THP-1 LPS/ATP IL-1B secretion, AlphaLISA, 16 h; active compounds read low; activity change, % at 57.5 µM; 360,000 compounds, 4.7% hits; AID 743279; in the data active means activity change below about -50%; inconclusive means mostly about -30% to -49%; further: on the % scale 0 is the no-effect control and ±100 the full control effect
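THP-1 cells pretreated 1 hr with compounds (up to 57.5 uM final), then stimulated with LPS (250 ng/mL final) plus ATP (1.25 mM final); secreted IL-1B measured by AlphaLISA after 16 hr, decreased signal indicating inhibition.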
DT40 TDP1 CPT: growth inhibition of DT40 Tdp1-/-;hTDP1 cells with camptothecin (screen for TDP1 inhibitors); chicken DT40 Tdp1-/-;hTDP1 cells + 20 nM CPT, ATP luminescence, 48 h; Potency, µM (series often up to 46.2 µM), for inactives: top-dose activity change, negative = growth inhibition, most hits filed as inhibitors; 420,000 compounds, 12% hits; AID 686979; further: potency means the concentration at half of the fitted maximal effect; on the % scale 0 is the no-effect control and ±100 the full control effect; nearly all actives have a fitted effect of over 55% in size
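Chicken DT40 Tdp1-/- cells complemented with human TDP1, 400 cells/well, exposed to compounds plus 20 nM camptothecin for at least 48 h at 37 C; viability read as ATP content by CellTiter-Glo luminescence.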
MCF10A rerep: inducers of DNA re-replication in MCF 10A breast cells. AID 624296. 350,000 compounds, 2.9% hits. MCF 10A DNA re-replication, Hoechst nuclear intensity, 48 h. Potency, µM (doses to about 46.1 µM), for the others: at the highest dose activity, positive = re-replication, hits mostly activators; further: potency means the concentration at half of the fitted maximal effect; % of control where 0% means no effect; nearly all actives have a fitted effect of over 50% in size
SW480 rereplic: DNA re-replication induction in SW480 cells | Potency, µM (top dose mostly 46.1 µM), inactives show top-dose re-replication activation, most hits filed as activators | 340,000 compounds, 1.8% hits | SW480 DNA re-replication, Hoechst DNA content imaging, 48 h; further: potency means the concentration at half of the fitted maximal effect; % of control where 0% means no effect; nearly all actives have a fitted effect of over 55% in size
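Quantitative HTS format with DMSO vehicle controls; 48 hr drug incubation at 37 C, then 40 min Hoechst staining and scanning imager measurement at 405 nm excitation.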
Chronic BCR inh: inhibitors of chronic active B-cell receptor signaling | ABC-DLBCL IkBa-CBG/CBR reporter, luminescence ratio, 4 h | Potency, µM (doses to about 46.1 µM), for inactives: at the top dose activity change, negative = inhibition, hits mostly inhibitors | 340,000 compounds, 0.05% hits | AID 493014; active means well fitted inhibition curve with a large enough effect in the signal ratio, with a control signal flat, not every such curve was filed as active; inconclusive means small, poorly fitted or top-dose-only effect, or effect the other way, or a change in a side signal; the % refers to the signal ratio;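 further: potency means the concentration at half of the fitted maximal effect; plate controls were basal doxycycline-induced cells for no effect and cells given 10 µM MG132 for full effect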
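Concentration-response series (up to 46 uM) were applied to TMD8 dual-reporter cells for 4 h at 37C with doxycycline. Green/red ratio, after filter-overlap correction, defined %Activity; red signal alone was normalised to basal cells and zero luminescence.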
* = called active by the depositor; ? = inconclusive; . = not tested or not shown; ! = a repeat was not active; [ ] = dose if it differs, or a comment. A selection: hits, their analogues and other compounds. The true share with any hit is near 19%. Unless noted, the call rests on the fitted dose curve; in most records, active means well fitted curve in the direction sought with a large enough effect; inconclusive means small, poorly fitted or top-dose-only effect, or another doubt; inactive means no such curve, though single readings can be large; an effect the other way counts as inactive or inconclusive.

SMILES	TDP1 cell noCPT	IL-1B inflam inh	DT40 TDP1 CPT	MCF10A rerep	SW480 rereplic	Chronic BCR inh
COc1ccccc1NC(=O)c1cccc(NC(=O)c2ccco2)c1	?	-22	-23%	1%	-5%	-9%
CCc1ccc(CN2CCCC(CNS(=O)(=O)c3ccc(OC)cc3)C2)cc1 (centres undefined)	?	-94*	-19%	12%[9.22 µM]	-77%	12%
C=C1C(=O)OC2CC1C(O)CC(C)=CCCC(C)=CC(O)CC2C (centres undefined)	3.3µM*	-103*	2.9µM*	1.3µM*	?	.
CCCCCCCNC(=O)C1(CC2CC(c3ccccc3)=NO2)CCNCC1 (centres undefined)	16µM*	?	?	?	-3%	-17%
Nc1cc(=O)[nH]c(SCC(=O)NCCC2=CCCCC2)n1	0%	8	-4%	?	2%	4%
CCC1CN(C(=O)N2CCC(C(=O)NCc3ccc(C)o3)CC2)c2cc(C)ccc2O1 (centres undefined)	?	-1	16µM*!	1%	-14%	3%
Oc1ccc(F)c2cccnc12	15µM*	-70*	13µM*	?	?	-25%
OC[C@H]1O[C@H](c2nc(-c3nc(-c4cccs4)no3)cs2)C[C@@H]1O	-20%	-80*	-17%	.	.	.
COc1ccc(C(=O)/C=C/c2ccc(OC3CSC3)cc2)cc1OC	18µM*	-88*	?	?	?	8%
O=[N+]([O-])c1ccc(N2CCN(C(=S)Nc3ccccc3)CC2)cc1	?	10	-20%	0%	2%	-11%
CC(=O)c1sc(N/N=C\c2ccc(N(C)C)cc2)nc1C	?	37	-8%	16µM*	?	-4%
COc1ccc(C(=O)N/N=C/c2ccc(OC)c(CN3CCCc4ccccc43)c2)cc1	?	?	-24%	15%	-1%	?
Cc1cccn2c(=O)cc(CSc3nnc(NC(=O)COc4ccc(F)cc4)s3)nc12	-6%	.	5%	.	.	.
C(=N\NC1=NCCN1)/c1ccncc1	-6%	-2	-6%	28%	-12%	-2%
CN1CCc2c(sc3c2C(=O)NC(c2cn(Cc4ccccc4)c4ccccc24)N3)C1 (centres undefined)	23µM*	?	21µM*	?	?	-10%
Cc1cc(/C=C(\C#N)C(=O)NCc2ccco2)c(C)n1-c1cccnc1	?	-25	-27%	1%	-2%	?
CC(=O)N1c2ccc(S(=O)(=O)N3CCCC(C(=O)NCc4ccccc4Cl)C3)cc2CC1C (centres undefined)	-11%	-55*	?	?	-9%	6%
CC(C)/C(C=O)=C(/NC1CCCCC1)c1ccccc1	?	?	-16%	2%	3%	.
COc1cccc(CN(C(=O)Cc2c[nH]c3ccccc23)C(C(=O)NC2CCCCC2)c2ccc(C)o2)c1 (centres undefined)	16µM*	-68*	16µM*	6%	?	-16%
Cn1c(=O)n(C)c2cc(S(=O)(=O)NCc3ccccc3)ccc21	?	32	?	-6%	-8%	-1%
CCOC(=O)C1CCN(C(=O)c2cc3c(-c4ccc(OC)c(OC)c4)nn(C)c3s2)CC1	21µM*	15	16µM*	4%	-10%	?
Cc1c(NC(=O)CN2CCCC(C)C2)ccc2nsnc12 (centres undefined)	-1%	15	0%	-12%	2%	0%
O=C1C=C(Nc2ccc(F)cc2)c2ccccc2C1=O	9.2µM*	0	7.3µM*	?	9.2µM*	?
FC(F)(F)c1ccccc1-c1ccc2ncnc(NCc3cccs3)c2c1	?	.	23µM*	.	.	.
